Source: PMC7862700, “An all-to-all approach to the identification of sequence-specific readers for epigenetic DNA modifications on cytosine”

Assays:
Assay in all cases: DAPPL (digital affinity profiling via proximity ligation, sequencing); 10 mM Tris-HCl pH 7.5, 50 mM NaCl, 1 mM DTT, 4% glycerol, room temperature, 30 min; GST-TFs on glutathione beads, 16-mer random dsDNA library, 0.1% formaldehyde crosslink after washing; high values mean tight binding
Settings in all cases: protein: recombinant; tags: N-terminal GST; dsDNA, one strand shown
FLI1 = target: T1, FLI1 (Homo sapiens, UniProt Q01543 1-452)
T1 sequence: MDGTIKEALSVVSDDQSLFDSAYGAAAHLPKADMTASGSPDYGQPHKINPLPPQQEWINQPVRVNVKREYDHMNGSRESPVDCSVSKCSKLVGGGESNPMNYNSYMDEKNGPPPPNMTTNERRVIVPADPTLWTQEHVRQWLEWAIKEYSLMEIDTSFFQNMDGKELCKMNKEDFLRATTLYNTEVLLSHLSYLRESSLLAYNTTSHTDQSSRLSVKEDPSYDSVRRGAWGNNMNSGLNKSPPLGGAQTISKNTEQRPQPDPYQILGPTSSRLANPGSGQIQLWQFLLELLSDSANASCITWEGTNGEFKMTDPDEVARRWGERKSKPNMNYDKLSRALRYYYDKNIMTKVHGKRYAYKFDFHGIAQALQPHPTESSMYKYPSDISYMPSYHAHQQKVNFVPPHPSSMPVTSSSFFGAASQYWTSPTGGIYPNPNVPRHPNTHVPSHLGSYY
How it was run: (§1)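 The binding signal reported is, for every hexamer, its read frequency for a factor over its read frequency for the tag-only sample. Reads came from pools of yeast-expressed, GST-fused human transcription factors on glutathione beads, barcoded with DNA and mixed with that sample, which were incubated with 200 nmole of a random double-stranded 16-mer DNA library in Tris/NaCl/DTT/glycerol buffer at room temperature for 30 min. After washing, the pools were crosslinked with 0.1% formaldehyde, proximity-ligated with BsaI/T4 ligase for 1 h at 37 °C, PCR-amplified and sequenced on an Illumina NextSeq500.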

ELK1 = target: T2, ELK1 (Homo sapiens, UniProt P19419 1-428)
T2 sequence: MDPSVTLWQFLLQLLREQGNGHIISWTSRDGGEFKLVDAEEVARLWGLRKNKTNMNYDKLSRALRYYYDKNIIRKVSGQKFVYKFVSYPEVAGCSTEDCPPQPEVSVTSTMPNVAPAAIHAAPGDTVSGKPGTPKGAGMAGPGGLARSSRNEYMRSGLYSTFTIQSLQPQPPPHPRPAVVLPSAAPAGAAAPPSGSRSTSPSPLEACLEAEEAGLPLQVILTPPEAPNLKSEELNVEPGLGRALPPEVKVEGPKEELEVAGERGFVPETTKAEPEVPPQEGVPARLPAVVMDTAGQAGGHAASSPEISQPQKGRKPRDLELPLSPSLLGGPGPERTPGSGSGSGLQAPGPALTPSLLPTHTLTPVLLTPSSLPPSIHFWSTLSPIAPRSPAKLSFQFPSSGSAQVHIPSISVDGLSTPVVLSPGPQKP
How it was run: as §1

GABPA = target: T3, GABPA (Homo sapiens, UniProt Q06546 1-454)
T3 sequence: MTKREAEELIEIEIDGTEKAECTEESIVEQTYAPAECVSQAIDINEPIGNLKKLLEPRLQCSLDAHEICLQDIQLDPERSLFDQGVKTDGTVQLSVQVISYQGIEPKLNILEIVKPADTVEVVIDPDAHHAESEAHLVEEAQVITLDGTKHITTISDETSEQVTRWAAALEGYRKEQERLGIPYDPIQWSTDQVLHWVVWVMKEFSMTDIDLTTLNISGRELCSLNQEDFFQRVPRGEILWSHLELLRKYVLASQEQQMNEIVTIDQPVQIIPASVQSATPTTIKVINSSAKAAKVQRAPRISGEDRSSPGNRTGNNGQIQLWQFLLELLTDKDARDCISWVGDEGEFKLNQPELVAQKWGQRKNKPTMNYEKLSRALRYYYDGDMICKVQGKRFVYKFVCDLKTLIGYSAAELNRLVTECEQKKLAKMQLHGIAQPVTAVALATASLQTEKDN
How it was run: as §1

ERG = target: T4, ERG (Homo sapiens, UniProt P11308 1-479)
T4 sequence: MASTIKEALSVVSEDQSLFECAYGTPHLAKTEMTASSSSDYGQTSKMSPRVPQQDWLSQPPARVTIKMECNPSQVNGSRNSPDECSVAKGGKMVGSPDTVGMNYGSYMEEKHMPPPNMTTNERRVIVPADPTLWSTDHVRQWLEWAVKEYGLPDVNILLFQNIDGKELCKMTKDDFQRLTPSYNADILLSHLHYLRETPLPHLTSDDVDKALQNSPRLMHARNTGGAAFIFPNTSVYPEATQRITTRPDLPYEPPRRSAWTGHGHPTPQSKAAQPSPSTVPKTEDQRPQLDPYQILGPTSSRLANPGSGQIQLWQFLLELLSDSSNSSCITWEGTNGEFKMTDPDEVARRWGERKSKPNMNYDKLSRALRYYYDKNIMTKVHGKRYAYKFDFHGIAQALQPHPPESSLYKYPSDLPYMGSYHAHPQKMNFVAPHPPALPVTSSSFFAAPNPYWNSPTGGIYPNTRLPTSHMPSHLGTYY
How it was run: as §1

ELF1 = ELF1 (Homo sapiens, UniProt P32519 1-619)
How it was run: as §1

EHF = target: T5, EHF (Homo sapiens, UniProt Q9NZC4 1-300)
T5 sequence: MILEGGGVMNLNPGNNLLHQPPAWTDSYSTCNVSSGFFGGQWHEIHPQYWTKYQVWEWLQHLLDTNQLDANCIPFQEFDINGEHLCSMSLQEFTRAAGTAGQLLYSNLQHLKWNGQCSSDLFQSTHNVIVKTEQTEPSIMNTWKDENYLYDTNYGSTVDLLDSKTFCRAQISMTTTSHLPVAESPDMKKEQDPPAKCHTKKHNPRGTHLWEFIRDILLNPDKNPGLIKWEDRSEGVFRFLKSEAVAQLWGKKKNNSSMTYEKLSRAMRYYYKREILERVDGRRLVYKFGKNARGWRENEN
How it was run: as §1

SPI1 = SPI1 (Homo sapiens, UniProt P17947 1-270)
How it was run: as §1

SPIB = SPIB (Homo sapiens, UniProt Q01892 1-262)
How it was run: as §1

ELK3 = target: T6, ELK3 (Homo sapiens, UniProt P41970 1-407)
T6 sequence: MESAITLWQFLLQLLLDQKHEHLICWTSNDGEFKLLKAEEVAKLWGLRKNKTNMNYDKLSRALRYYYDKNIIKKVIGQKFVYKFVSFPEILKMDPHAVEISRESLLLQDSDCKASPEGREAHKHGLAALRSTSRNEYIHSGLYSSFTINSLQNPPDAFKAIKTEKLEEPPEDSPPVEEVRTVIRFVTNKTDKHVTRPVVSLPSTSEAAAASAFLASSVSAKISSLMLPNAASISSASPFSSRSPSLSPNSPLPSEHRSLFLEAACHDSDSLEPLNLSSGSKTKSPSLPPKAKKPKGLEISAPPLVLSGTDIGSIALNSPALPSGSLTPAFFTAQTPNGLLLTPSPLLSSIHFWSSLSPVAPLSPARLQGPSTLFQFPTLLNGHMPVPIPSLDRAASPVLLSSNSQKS
How it was run: as §1

Sequence of ELF1 (P32519 whole entry): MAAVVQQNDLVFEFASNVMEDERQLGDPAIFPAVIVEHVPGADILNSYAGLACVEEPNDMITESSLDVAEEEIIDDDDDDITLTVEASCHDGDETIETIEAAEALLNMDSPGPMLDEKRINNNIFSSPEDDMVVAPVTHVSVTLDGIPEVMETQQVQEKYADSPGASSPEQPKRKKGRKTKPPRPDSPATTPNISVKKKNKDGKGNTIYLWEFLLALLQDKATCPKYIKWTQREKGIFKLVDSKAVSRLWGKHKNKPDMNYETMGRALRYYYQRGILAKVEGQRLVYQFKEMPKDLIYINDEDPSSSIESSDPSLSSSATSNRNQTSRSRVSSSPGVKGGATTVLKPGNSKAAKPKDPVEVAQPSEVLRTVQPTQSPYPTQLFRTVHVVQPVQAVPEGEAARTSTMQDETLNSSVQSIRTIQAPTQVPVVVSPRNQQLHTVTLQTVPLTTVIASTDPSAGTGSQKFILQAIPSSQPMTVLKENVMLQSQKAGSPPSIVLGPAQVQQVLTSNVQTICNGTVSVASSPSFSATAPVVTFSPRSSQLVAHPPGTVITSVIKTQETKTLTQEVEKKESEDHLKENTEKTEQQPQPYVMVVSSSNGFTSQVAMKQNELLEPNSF
Sequence of SPIB (Q01892 whole entry): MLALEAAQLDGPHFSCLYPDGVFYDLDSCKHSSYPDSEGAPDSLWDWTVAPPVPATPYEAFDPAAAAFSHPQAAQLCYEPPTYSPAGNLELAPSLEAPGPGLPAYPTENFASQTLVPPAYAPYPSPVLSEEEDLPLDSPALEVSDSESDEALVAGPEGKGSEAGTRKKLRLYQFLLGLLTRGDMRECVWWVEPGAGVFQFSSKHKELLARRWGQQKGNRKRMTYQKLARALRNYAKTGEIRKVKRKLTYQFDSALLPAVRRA

**Q.** Which binding signal (FLI1) does the source give for GAAGTT here?
**A.** 1.76 fold enrichment (6-mer frequency, TF over GST control)

**Q.** And the binding signal (ELK1)?
**A.** 1.66 fold enrichment (6-mer frequency, TF over GST control)

**Q.** And the binding signal (GABPA)?
**A.** 1.63 fold enrichment (6-mer frequency, TF over GST control)

**Q.** And the binding signal (ERG)?
**A.** 1.77 fold enrichment (6-mer frequency, TF over GST control)

**Q.** What about the binding signal (ELF1) of the same sequence?
**A.** 1.61 fold enrichment (6-mer frequency, TF over GST control)

**Q.** What about the binding signal (EHF) of the same sequence?
**A.** 1.72 fold enrichment (6-mer frequency, TF over GST control)

**Q.** What about the binding signal (SPI1) of the same sequence?
**A.** 2.02 fold enrichment (6-mer frequency, TF over GST control)

**Q.** And the binding signal (SPIB)?
**A.** 1.72 fold enrichment (6-mer frequency, TF over GST control)

**Q.** What about the binding signal (ELK3) of the same sequence?
**A.** 1.62 fold enrichment (6-mer frequency, TF over GST control)
